Bioassay records: PubChem, several laboratories
TWEAK-Fn14 inh: blocks TWEAK-Fn14 interaction in a reporter cell assay | TWEAK-stimulated Fn14 reporter cells, luciferase luminescence, 8 h | inhibition, % at 10 µM | 360,000 compounds, 2% hits | AID 1159606; in the data active = inhibition above about 50%
EWS-Fli inh: EWS/Fli transcriptional activity inhibition; A673 NR0B1-luciferase reporter, viability-normalised; inhibition, % at 12.6 µM; 350,000 compounds, 0.67% hits; AID 651661;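 active = mean inhibition of at least 50% after viability correction, with every replicate also passing that limit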;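 also: firefly luciferase signal divided by Alamar Blue viability fluorescence both relative to DMSO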
PAX8 reporter: inhibitors of PAX8 transcriptional activity in RMG-I cells; RMG-I TPO-luciferase reporter, SteadyGlo, 24 h; inhibition, % at 12.6 µM; 360,000 compounds, 1.2% hits;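 active = mean replicate inhibition at least 60% with every replicate also reaching 60%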;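 also: luciferase light reporting Pax8 driven TPO promoter activity; plate controls were median of neutral control wells for no effect and mitoxantrone controls for full effect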
LMP1 NFkB inh: inhibitors of Epstein-Barr LMP1-induced NF-kappaB reporter | LMP1-induced NF-kappaB luciferase reporter cells, luminescence | 350,000 compounds, 0.69% hits | inhibition, % at 12.5 µM; in the data active = inhibition above about 41%;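 also: 0% = neutral control wells and 100% = reference inhibitor control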
TROY NFkB inh: TROY signaling inhibition; Q293 LMP1-TROYcd NF-kB luciferase reporter, 4 h; inhibition, % at 10 µM; 360,000 compounds, 0.98% hits;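 active = compounds whose plate-normalised and pattern-corrected inhibition of the luciferase reporter signal at the single screening dose is 50% or more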
LGR2 inh: Drosophila LGR2 receptor signaling inhibition; 380,000 compounds, 0.35% hits; inhibition, % at 9.99 µM; AID 720647; HEK293 LGR2, CRE-luciferase, bursicon-stimulated, 4 h;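 active = drop in luminescence signal, shown as inhibition above about 50% in the replicate tests, limit read from the data, passing the limit was not always enough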;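 also: agonist challenge used bursicon conditioned medium at about half maximal strength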
* = called active by the depositor; . = no result given. Most compounds without a hit are left out; they make up all but 3.1% or so of the library.

SMILES | TWEAK-Fn14 inh | EWS-Fli inh | PAX8 reporter | LMP1 NFkB inh | TROY NFkB inh | LGR2 inh
CC(=O)Nc1ccc(C2=NNC(=Nc3cccc(S(=O)(=O)N(C)C)c3)SC2)cc1 | 62* | . | . | 4 | 17 | .
N/C(=N\OC(=O)c1ccccc1Cl)c1ccncc1 | 15 | -52 | -90 | -20 | -35 | -15
COC(=O)c1ccccc1NC(=O)C(C)c1ccc([N+](=O)[O-])cc1 (stereo not drawn) | 4 | -15 | 0 | 62* | -19 | -18
C#CC(=O)N(c1cccc(OC)c1)C(C(=O)NC1CCCC1)c1cccs1 (stereo not drawn) | 55* | 44 | . | 96* | 28 | 104*
C[C@H](CO)N1C[C@H](C)[C@@H](CN(C)C(=O)Nc2ccc3c(c2)OCO3)Oc2cc(C#Cc3ccncc3)ccc2S1(=O)=O | . | 49 | 100* | . | . | -1
O=C(Nc1ccc(OC(F)F)cc1)c1ncc(Cl)c(Cl)c1Cl | -3 | -8 | 4 | 10 | -17 | -6
O=C(CN1c2ccccc2Sc2ccccc21)NNC(=S)Nc1ccc(Cl)cc1 | 20 | 13 | 11 | 0 | 43 | 26
NC1=NN=C(c2ccc3c(c2)OCCO3)CS1 | 58* | 36 | -11 | 36 | 45 | 34
O=S(=O)(c1cccc2c(S(=O)(=O)N3CCCC3)cccc12)N1CCCC1 | -19 | . | . | -4 | 7 | .
Cc1ccccc1NC(=O)c1ccc([N+](=O)[O-])o1 | 8 | -1 | 23 | -27 | 14 | 1
CCN(Cc1ccc2c(c1)OCO2)C(=O)CSc1nc(C)nc2sc(C)c(C)c12 | 13 | 5 | 4 | -1 | 57* | 11
C/C=C/c1cnc2c(c1)C(=O)N([C@H](C)CO)C[C@H](C)[C@H](CN(C)Cc1cccc(C(=O)O)c1)O2 | . | -5 | -14 | . | . | 5
OC(c1ccccc1)(c1nc(-c2cccc(C(F)(F)F)c2)cs1)C(F)(F)F (stereo not drawn) | 16 | 20 | -4 | . | 7 | -10
CCOC(=O)C1(Cc2cccc(OC)c2)CCCN(C(=O)c2cc(CC(C)C)[nH]n2)C1 (stereo not drawn) | -13 | -74 | -155 | -24 | -57 | -14
CCN(CC)C(=O)CSc1nc(-c2ccc(C)cc2)nc2c1COC(C)(C)C2 | 58* | . | 2 | 3 | 58* | .
Oc1c(CN2CCOCC2)cc(COCc2ccccc2)c2cccnc12 | 15 | . | 66* | 76* | 9 | 31
O=C(Nc1ccccc1)NN(C(=O)CCl)c1ccccc1 | 69* | 34 | 99* | 47* | -4 | 14
c1ccc2c(c1)OCC(c1csc3ncnc(N4CCCCC4)c13)O2 (stereo not drawn) | 50* | . | 19 | 9 | 33 | .
COc1cc(/C=N/NC(=S)Nc2cccc(C(=O)O)c2)cc(OC)c1OC | -30 | 11 | -2 | -12 | -19 | 13
O=C(N[C@H]1C=C[C@H](CC(=O)N2CCOCC2)O[C@@H]1CO)c1cccc(F)c1 | . | -2 | 3 | . | . | 5
O=C(O)c1ccc(N/N=C/c2cc3cc4c(cc3nc2Cl)OCCO4)cc1 | 30 | 44 | 18 | 42* | -16 | 60*
Cc1ccc(S(=O)(=O)c2nc(S(=O)(=O)c3ccccc3)sc2N2CCN(CCO)CC2)cc1 | 16 | 20 | 71* | -10 | -29 | 7
C[C@H]1CN([C@@H](C)CO)C(=O)Cc2cc(NS(C)(=O)=O)ccc2O[C@H]1CN(C)C(=O)Nc1ccc(F)cc1 | . | 3 | 1 | . | . | 17
CO/N=C/c1ccc(Oc2ccc([N+](=O)[O-])cc2[N+](=O)[O-])c(OC)c1 | 12 | . | -6 | 10 | 1 | -16
COC(=O)[C@]12C[C@H](CC(=O)N3CCN(C(=O)c4ccco4)CC3)C(=O)N(Cc3ccccc3)C1=C[C@H](C(C)(C)C)O[C@@H]2C | . | 6 | 74* | . | . | .
SMILES | TWEAK-Fn14 inh | EWS-Fli inh | PAX8 reporter | LMP1 NFkB inh | TROY NFkB inh | LGR2 inh
Cc1cccc(N=Nc2ccc(O)c3ncccc23)c1 | 90* | . | 52 | 52* | -37 | 17
COc1ccccc1N1CCN(Cc2ccc(O)c3ncccc23)CC1 | 8 | . | . | 73* | 2 | 36
COc1ccccc1S(=O)(=O)N[C@@H]1CC[C@@H](CCNC(=O)C2CCOCC2)O[C@H]1CO | . | . | . | . | . | 2
COC(=O)c1cc(NCc2c(F)cccc2Cl)ccc1N1CCOCC1 | 16 | . | . | 1 | -7 | -8
C[C@H]1CCCCO[C@@H](CN(C)C(=O)c2ccccc2)[C@@H](C)CN([C@@H](C)CO)C(=O)c2cc(NC(=O)Nc3ccc(C(F)(F)F)cc3)ccc2O1 | . | -15 | 89* | . | . | -11
C[C@]12CCC(=O)C=C1CCC1C2CC[C@@]2(C)C1CCC21OCCO1 (stereo partly drawn) | -6 | 5 | 21 | 4 | 9 | -18
C[C@@H]1CN([C@H](C)CO)C(=O)c2cc(-c3ccccc3)cnc2O[C@@H]1CN(C)CC1CC1 | . | -15 | -10 | . | . | 5
O=C(C1CCOCC1)N1CC(=O)N2[C@H](CO)[C@@H](c3ccc(C#CC4CCCCC4)cc3)[C@H]2C1 | . | -4 | 4 | . | . | -5
COc1cc(/C=C(/C(=O)O)c2ccc(-c3ccccc3)cc2)cc(OC)c1OC | 29 | 9 | 2 | -2 | 3 | -17
Oc1c(N=NC(=S)Nc2ccccc2F)c2ccccc2n1Cc1ccc(Cl)cc1 | 6 | 36 | 30 | 39 | 22 | 16
O=C(Nc1cc(S(=O)(=O)N2CCCCC2)ccc1O)c1ccccc1NS(=O)(=O)c1ccc(F)cc1 | 15 | 8 | -4 | -8 | 43 | 1
Cc1ccc(C(=O)n2c(N)nc3ccccc32)cc1 | 99* | 75* | 65* | 65* | 73* | 89*
C[C@@H]1CN([C@@H](C)CO)S(=O)(=O)c2ccc(C#Cc3ccccc3F)cc2O[C@@H]1CN(C)C(=O)c1ccc2c(c1)OCO2 | . | 18 | 78* | . | . | 6
Nc1nn(S(=O)(=O)c2ccccc2)cc1-c1ccc([N+](=O)[O-])cc1 | 0 | 83* | -23 | 0 | -14 | 2
